# Data taken from PubChem BioAssay AID1259415 (National Center for Advancing Translational Sciences (NCATS), 2018).
# Hit rate of the full screen: of about 410,000 compounds, about 18,000 (4.4%) were called active. Inconclusive results (about 7%) are left out. Shown is part of a subset that was picked to be rich in actives. Values without a mark were called inactive. Rule as the data show it: active = activity change below about -60%; inconclusive = no clear call, values can overlap the other calls; inactive = above about -39%.
# Assay: qHTS Assay for inhibitors of the human cytomegalovirus (HCMV)
# Settings: HFF cells, HCMV-luciferase reporter, 72 h; at 57.5 µM; hits give low values
# In short: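 Cell-based, HFFs, 1000 cells/well, 16 h 37C; cpds in DMSO + HCMV-luc, MOI 1 PFU/cell; 72 h 37C; OneGlo luminescence after 5 min RT; norm. to buffer vs Salinomycin 10uM.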
# % is scaled to controls: 0 for no effect and ±100 for the full control effect.
row,Compound,"activity change, negative = inhibition"
1,COc1ccccc1CCNC(=O)c1cccn1-c1nnc(N2CCCCC2)s1,-14.3%
2,CCC1Oc2ccc(Cl)cc2N(CC(=O)O)C1=O (stereo unspecified),-13.4%
3,COc1cccc2cc(C(=O)NCc3ccc(C)cc3)c(=N)oc12,-3.52%
4,COc1c(Cl)cc(Cl)cc1C(=O)Nc1cccc2cccnc12,33.4%
5,COc1ccc(-c2nc(C)c(CCNC(=O)c3ccc(C(F)(F)F)cc3)s2)cc1OC,14.8%
6,COc1ccc(NC(=O)C2=CC(c3ccc(OC)c(OC)c3)=NS(=O)(=O)N2C)cc1,-70.9% (active)
7,CCOc1ccc(-c2cc(C)[n+](CCN(CC)CC)c(-c3ccc(OCC)cc3)c2)cc1,-97.6% (active)
8,COc1ccc(S(=O)(=O)N2C[C@H]3CON(C)[C@H]3C[C@H]2c2cccc(Br)c2)cc1,-8.56%
9,COc1ccc(CNC(=O)c2c[nH]c3c(OC)cc(OC)cc3c2=O)cc1,-39%
10,S=C(NCCC1=CCCCC1)Nc1ccccc1,-67% (active)
11,Cc1cc(C(=O)COC(=O)c2cccs2)c(C)n1-c1c(C)n(C)n(-c2ccccc2)c1=O,-1.04%
12,COc1ccc(Nc2ncc3c(n2)CCN(C(=O)OC(C)(C)C)C3)cc1,12.2%
13,CC(C)CNc1ncnc2c1nnn2C,-27.2%
14,Cc1c(C(=O)NCc2ccccc2Br)oc2ccc3c(c12)C(=O)CC(C)(C)O3,-2.86%
15,COc1cccc(CNC(=O)Cn2c(=O)c3cccn3c3ccc(F)cc32)c1OC,44.7%
16,COC(=O)/C(=C\Nc1ccccc1)NC(=O)c1ccc(Cl)cc1Cl,-5.36%
17,O=C(NC1CC(=O)N(c2ccc(Cl)cc2)C1)C1CCCC1 (stereo unspecified),16.2%
18,O=c1[nH]c2ccccc2n1C1CCN(C(c2ccccc2)c2nnnn2Cc2ccccc2)CC1 (stereo unspecified),-93.7% (active)
19,COc1cccc(NC(=O)CN(C)C(C)C(=O)Nc2ccc(C#N)cc2)c1 (stereo unspecified),-15.8%
20,COC(=O)CNC(c1ccccc1Cl)c1cc(Br)ccc1NC(=O)CCN1CCOCC1 (stereo unspecified),-21.3%
21,COc1ccc(C(=O)C[n+]2ccc(C)cc2)cc1,72%
22,O=C(Nc1cccn(Cc2ccccc2Cl)c1=O)NC1CCCCC1,-37.7%

row,Compound,"activity change, negative = inhibition"
1,CC(C)Cn1c(=O)c2ccccc2n2c(-c3cccc(Cl)c3)nnc12,2.19%
2,COC(=O)[C@]1(S(=O)(=O)c2ccccc2)C[C@@H]2ON=C(c3ccc(OC)cc3)[C@@H]2C1,13.3%
3,COc1ccc(-c2nc3ccccc3s2)cc1NC(=O)COc1ccccc1C,47.9%
4,COC(=O)c1cccc(C(=O)N2CCCC(Nc3ccc4c(c3)OCCO4)C2)c1 (stereo unspecified),-15.6%
5,N#Cc1cccc(NC(=O)C2CCCN(C(=O)c3ccc(Cl)cc3)C2)c1 (stereo unspecified),-66% (active)
6,CCN(CC)c1cc(NC2CCCCC2)c2c3c(onc13)-c1ccccc1C2=O,-25.5%
7,Cc1cc(NC(=O)CC(C)C)cc(-c2nc3ncccc3o2)c1O,5.83%
8,O=c1c2ccccc2[nH]c(=S)n1-c1cccc(Cl)c1,-21.9%
9,O=c1[nH]c2ccccc2n1C1CCN(C(c2ccnc3ccccc23)c2nnnn2Cc2ccccc2)CC1 (stereo unspecified),-61.4% (active)
10,COc1ccc(CNC(=O)Cn2nnc(-c3ccccc3F)n2)cc1,-0.694%
11,O=C(NCc1ccccc1)c1ccc2c(c1)nc1n2CCCCC1,27.3%
12,CN(C)C(CNC(=O)c1cccc(C#N)c1)c1ccco1 (stereo unspecified),-2.12%
13,O=C(COC(=O)CN1C(=O)C2CCCCC2C1=O)Nc1ccc(F)c(F)c1F (stereo unspecified),-3.46%
14,CN(CC(=O)Nc1cccc(C(F)(F)F)c1)S(=O)(=O)c1cccs1,20.2%
15,COc1ccc(CNC(=O)c2ccc(NC(=O)N3CC4CCCN4c4ccccc43)cc2)cc1 (stereo unspecified),-1.77%
16,Cc1cccc(NC(=O)Cn2nc(-c3ccc(Cl)cc3)c3ccccc3c2=O)c1,-6.04%
17,COc1ccc(S(=O)(=O)N2CCOCC2)cc1NC(=O)CSc1ncnc2ccccc12,-109% (active)
18,O=c1[nH]c2ccccc2n1C1CCN(CCOc2ccccc2)CC1,-29.7%
19,CNC(=O)/C(C#N)=C/c1c(F)cccc1Cl,-80.3% (active)
20,O=C(Cc1ccc(NC(=O)C2CCCN(C(=O)C3CCCCC3)C2)cc1)Nc1cccc(C(=O)N2CCCCC2)c1 (stereo unspecified),1.06%
21,Cc1cc(Cl)c(S(=O)(=O)N(C)C)cc1OCC(N)=O,12.2%
22,C[C@H]1CN([C@@H](C)CO)C(=O)CCCn2nncc2CO[C@@H]1CN(C)C(=O)Nc1ccc(N2CCN(C)CC2)cc1,-20.2%

row,Compound,"activity change, negative = inhibition"
1,C=CS(=O)c1sc(Cl)c(N2CCOCC2)c1[N+](=O)[O-] (stereo unspecified),-29.1%
2,CC1CCN(C(=O)c2ccc(S(=O)(=O)Cc3cc(F)ccc3F)c([N+](=O)[O-])c2)CC1,-83.1% (active)
3,COc1ccc(C(=O)C[n+]2ccc(N)c(C)c2C)cc1,-93.4% (active)
4,CC1=CC(C)(C)Nc2ccc(OC(=O)CN3C(=O)C4CCCCC4C3=O)cc21 (stereo unspecified),-63% (active)
5,Cc1ccc(C)c2sc(NC(=O)c3ccc(S(=O)(=O)N4CCCC4)cc3)nc12,37.4%
6,Cc1cc(C)n(C(=O)c2ccc(C)c(S(=O)(=O)N3CCOCC3)c2)n1,-11.1%
7,CC(C)c1ccc(S(=O)(=O)N2CCC3(CC2)OCCO3)cc1,-60.4% (active)
8,Cc1cccc(NC(=S)N2CCC(C(=O)c3ccc(F)cc3)CC2)c1,15%
9,CCCCCOC(=O)C1=C(C)Nc2nnnn2C1c1ccc(OC)c(OC)c1OC (stereo unspecified),13.7%
10,CC(C)c1ccc(S(=O)(=O)Nc2ccc(O)c(Sc3nc4ccccc4s3)c2)cc1,-0.0854%
11,Cc1cc(C)cc(NC(=O)CCCc2nc(-c3ccccc3Cl)no2)c1,-10.6%
12,Cn1cncc1-c1cc2cnc(Nc3ccc(OC(F)(F)F)cc3)cc2[nH]1,-21.4%
13,CSc1ccccc1NC(=O)CCS(=O)(=O)c1nc(-c2cccs2)cc(C(F)(F)F)n1,3.11%
14,Cc1cccc2cc(CN(Cc3cccs3)C(=S)NCc3ccco3)c(=O)[nH]c12,-16.3%
15,COc1ccc(OC)c(-c2noc(N3CCN(c4cc(Cl)ccc4C)CC3)n2)c1,-0.0922%
16,COc1ccc(S(=O)(=O)N2CCOCC2)cc1NC(=O)CSc1nnc(NC2CC2)s1,18.1%
17,Cc1cc(NC(=O)CCC(=O)N(CC(=O)NCC2CCCO2)c2ccccc2)no1 (stereo unspecified),-24.8%
18,CC1COc2ccccc2N1S(=O)(=O)c1ccccc1 (stereo unspecified),-16.1%
19,COc1ccc(CNC(=O)CSc2nc3ccccc3nc2Cc2ccccc2)cc1,-15%
20,Cc1ccc(NC(=O)CCCn2c(=O)c3cccn3c3ccccc32)cc1Cl,4.78%
21,Cc1cc(NS(=O)(=O)c2ccc3oc(=O)c4ncn(C)c4c3c2)ccc1Br,-24.9%
22,CC(C)C(c1nnnn1Cc1ccccc1)N1CCC(C(N)=O)CC1 (stereo unspecified),55.3%

row,Compound,"activity change, negative = inhibition"
1,COc1ccccc1-c1ccc([C@@H]2C[C@H]3[C@H](CON3C)CN2S(=O)(=O)c2cc(Cl)cc(Cl)c2)cc1,8.41%
2,CCCN(C(=O)Cn1cc(S(=O)(=O)N2CCN(c3ccccc3F)CC2)c2ccccc2c1=O)c1cccc(C)c1,-13.9%
3,COc1cc(C(=O)N(C)Cc2cccc(OC)c2OC)ccc1OCC(=O)Nc1cccc(C(F)(F)F)c1,-86.1% (active)
4,C=CCC1(CC=C)CCCN1C(=O)c1cc(COc2ccc(-n3cncn3)cc2)on1,-87.7% (active)
5,Cc1cc(S(=O)(=O)N2CCOCC2)ccc1OCC(=O)Nc1cccc(C(F)(F)F)c1,-13.9%
6,CCOc1ccccc1NC(=O)CCn1cnnn1,-4.13%
7,COc1ccccc1NC(=O)c1oc2ccccc2c1NC(=O)C(C)C,0.436%
8,S=C(NCC1CCCO1)N1CCN(c2ccc(Cl)c(Cl)c2)CC1 (stereo unspecified),-86.4% (active)
9,Cc1cc(F)ccc1NS(=O)(=O)c1ccc(-n2cccn2)cc1,-27.3%
10,CSc1ccc(CCNC(=O)c2cnn(-c3ccccc3)c2-n2cccc2)cc1,-13.5%
11,COc1cc(Nc2nc(-c3ccc(OC)c(OC)c3)nc3ccccc23)cc(OC)c1,-33.1%
12,COc1ccc(NC(=O)CSc2nccn2C2CCCC2)cc1OC,-35.1%
13,O=C(/C=C/c1ccccc1)Nc1cc(-c2nc3cc(Cl)ccc3o2)ccc1Cl,88.6%
14,N#Cc1ccc(CC(O)c2nc(C(=O)Nc3ccccc3)cs2)cc1 (stereo unspecified),-100% (active)
15,COCCNS(=O)(=O)c1cc(-c2nn3c(C)nnc3c3ccccc23)ccc1C,6.92%
16,Cc1ccccc1CNC(=O)CCCn1nc(C)c2sc3ccccc3c2c1=O,14.7%
17,COc1cc(OC)cc(C(=O)Nc2c(C(=O)Nc3ccc(F)cc3)oc3ccccc23)c1,-7.35%
18,Cc1cccc(S(=O)(=O)c2cn(Cc3ccccc3)c3cc(N4CCOCC4)c(F)cc3c2=O)c1,17.2%
19,CCOc1ccccc1CNC(=O)c1ccc2c(c1)nc1n2CCC(C)C1 (stereo unspecified),33.3%
20,Cc1ccc(C)c(Cn2c(C(=O)O)c(CNCc3cccs3)c3ccccc32)c1,-8.87%
